# BoNT-F LC inh: BoNT/F light chain protease inhibitors, primary screen, biochemical, flow cytometry, MLPCN library; inhibition, % at 10 µM; Multiplex microsphere protease cleavage assay; AID 588497, 2011; 360,000 compounds, 0.22% hits; in the data active = inhibition above about 35%, passing the limit was not always enough; inconclusive = no clear call, values can overlap the other calls; also: plate controls were buffer without enzyme for full effect and enzyme alone for no effect
# MazF activator: activators of E. coli MazEF toxin-antitoxin RNase, primary screen, biochemical, fluorescence, uHTS; Endoribonuclease toxin MazF (Escherichia coli (strain K12)), P0AE70; FAM/BHQ RNA-DNA oligo cleavage fluorescence, 5 h; activation, % at 20 µM; 350,000 compounds, 0.32% hits; in the data active = activation above about 50%
# Target sequence (P0AE70 whole entry, looked up): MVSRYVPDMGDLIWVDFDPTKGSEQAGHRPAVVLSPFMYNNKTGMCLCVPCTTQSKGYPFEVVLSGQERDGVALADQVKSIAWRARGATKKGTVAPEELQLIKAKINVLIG
# PfHsp40 rescue: rescue of yeast from PfHsp40 toxicity, primary screen, S. cerevisiae, ATP luminescence | 340,000 compounds, 0.68% hits | growth rescue, % at 12.5 µM | AID 504582, 2011 | S. cerevisiae expressing PfHsp40, growth rescue; in the data active = growth rescue above about 28%, passing the limit was not always enough; inconclusive = no clear call, values can overlap the other calls;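 also: yeast W303a lacking pdr1 and pdr3 grown in galactose medium; growth measured after three days at 30 °C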
# Anthrax LF prot: Bacillus anthracis LF protease inhibitors, primary screen, biochemical, multiplex microsphere, MLPCN library | Lethal factor (Bacillus anthracis), P15917 | multiplex microsphere protease cleavage assay | inhibition, % at 10 µM | 360,000 compounds, 0.12% hits; also: plate controls were buffer without enzyme for full effect and enzyme alone for no effect
# BoNT-A LC inh2: BoNT/A light chain protease inhibitors, primary screen, biochemical, flow cytometry, MLPCN library | Botulinum neurotoxin type A light chain protease (Clostridium botulinum A str. ATCC 3502) | multiplex microsphere protease substrate cleavage | inhibition, % at 10 µM | 360,000 compounds, 0.17% hits | AID 588499, 2011; also: plate controls were buffer without enzyme for full effect and enzyme alone for no effect
# Autofluor counter: flagged as autofluorescent in microsphere protease counterscreen | compound autofluorescence counterscreen, microsphere flow cytometry; stronger effect = higher value | AID 624483 | fluorescence intensity (test concentration not listed) | 360,000 compounds, 3.1% hits; in the data active = fluorescence intensity above about 16000; inconclusive = no clear call, values can overlap the other calls
# Numbers without * were called inactive; ? = inconclusive; . = no result given. Only some compounds are listed: those with a hit (about 4.3% of all), similar ones and a draw of the others. Rule as the data show it, unless noted: active = inhibition above about 30%; inconclusive = no clear call, values can overlap the other calls; inactive = below that.
SMILES,BoNT-F LC inh,MazF activator,PfHsp40 rescue,Anthrax LF prot,BoNT-A LC inh2,Autofluor counter
CC(C)CCN1C(=O)CCC1(C)C(=O)NC1CCCCCCC1 (stereo unspecified),-1,6,-2,-1,0,23125*
O=C(CN1CCc2ccccc2C1)Nc1ccccc1N1CCCCCC1,-3,-10,1,-3,0,23403*
Cc1cc(Cl)c(S(=O)(=O)Nc2ccc3c(c2)OCCO3)cc1OCC(=O)NC1CCCCC1,1,11,3,-3,?,19863*
Cc1c(C(=O)OCc2nc3ccsc3c(=O)[nH]2)oc2ccccc12,2,0,1,-3,-2,7912
O=C(O)c1[nH]c2ccc([N+](=O)[O-])cc2c1-c1ccccc1,8,-9,1,-4,1,3128
N#Cc1nc(-c2ccc(F)cc2)oc1NCc1ccccc1,1,2,1,-6,0,3976
COc1cccc(C2=CC(c3ccc(N(C)C)cc3)n3nnnc3N2)c1 (stereo unspecified),5,182*,0,-2,2,16376*
O=C(CCc1ccc(O)cc1)c1c(O)cc(O)cc1O,-5,8,4,2,0,3690
COc1ccc(/C(C)=C2\SC(=S)N(CCC(=O)O)C2=O)cc1,0,0,-2,0,0,20765*
CCCCNC(=O)Nc1cc(C)on1,-6,-4,0,0,-3,20643*
CC1Sc2ccc(S(=O)(=O)CCC(=O)Nc3ccc(C(C)C)cc3)cc2NC1=O (stereo unspecified),-1,-4,2,-3,-3,4507
COc1ccc(C(=O)N(C)C2CCN(C)CC2)cc1S(=O)(=O)Nc1cc(Cl)ccc1Cl,.,9,.,.,.,.
Cc1cccn2c(=O)c(C=O)c(Nc3ccccc3)nc12,3,7,0,-2,0,5748
O=c1c(-c2cccc3ccccc23)[n+]([O-])c2ccccc2n1O,3,3,81*,0,0,4652
Cn1c(SCCOc2ccc(Cl)cc2)nnc1-c1ccncc1,-1,6,-2,4,0,23566*
COC(=O)N1CCCCC1c1cc(C(=O)N2CCOCC2)no1 (stereo unspecified),-1,.,.,0,0,3583
CC(NC(=O)COc1ccc(N(C)S(=O)(=O)c2ccccc2)cc1)c1ccccc1 (stereo unspecified),-11,-3,0,-4,-1,4996
O=C1c2ccc3c4c(ccc(c24)C(=O)N1NC(=O)C(F)(F)F)CC3,22,-6,0,1,2,8744
CCOC(=O)c1c(C)c(C(=O)NC(C)COC)c(C)n1C (stereo unspecified),-5,8,-1,-3,?,17439*
Cc1ccc(S(=O)(=O)NC(C)C(=O)OCC(=O)Nc2sccc2C(N)=O)cc1 (stereo unspecified),0,3,.,-3,0,3558
O=C(CNS(=O)(=O)c1ccc(F)cc1)Nc1ccc(C(F)(F)F)cc1,0,9,0,-1,0,16544*
O=C(NC1CCCC1)c1cnn2c(C(F)(F)F)cc(-c3ccc4c(c3)OCO4)nc12,7,76*,1,2,2,9056
O=c1c2c(nc3c(-c4cccc(Br)c4)c[nH]n13)CCCC2,-6,8,1,-4,-2,16678*
CCc1ccccc1N1CSC2=C(C#N)C(c3cc(OC)c(OC)cc3OC)CC(=O)N2C1 (stereo unspecified),10,3,0,-1,3,5398
CCOC(=O)c1c(C)[nH]c(N=Nc2cccc(OC)c2)c1C,-2,-4,77*,-3,-1,3873
SMILES,BoNT-F LC inh,MazF activator,PfHsp40 rescue,Anthrax LF prot,BoNT-A LC inh2,Autofluor counter
Clc1ccccc1OCCCCN1CCCC1,7,1,0,-5,9,20741*
Cc1cc(C)c(NC(=O)C(C)Sc2nc3ccc(N4C(=O)c5ccccc5C4=O)cc3s2)c(C)c1 (stereo unspecified),0,5,0,-2,?,16290*
O=S(=O)(c1ccc(-c2ccon2)s1)N1CCN(c2ccccn2)CC1,3,4,0,-21,0,5800
S=C(NC1CCCCC1)c1ccc2c(c1)OCO2,5,2,0,-2,5,20422*
CN(CCCC(=O)O)S(=O)(=O)c1ccc2c(c1)C(=O)c1cc(S(=O)(=O)N(C)CCCC(=O)O)ccc1-2,?,4,0,4,0,3616
COc1ccc2cnn(-c3ccccc3)c(=O)c2c1OC,11,-3,66*,1,0,4703
O=C(c1ccccc1C(=O)N1CCN(c2ccccc2)CC1)N1CCN(c2ccccc2)CC1,-7,7,-1,0,2,8242
CCCCNC(=O)CSc1nnc(-c2cccc(S(=O)(=O)N3CCOCC3)c2)o1,0,8,-1,8,0,4146
Cn1cccc1/C=C1\SC(=O)N(c2ccccc2)C1=O,16,88*,-1,12,2,2087
Cc1cccc(Oc2nc(-c3ccncc3)nc3ccccc23)c1,?,-5,15,-18,?,5436
Cc1cccc(C)c1OCc1cc(C(=O)N2CCN(Cc3nccn3C)CC2)no1,5,3,0,-3,-1,5505
O=C(COc1cc(Cl)c(Cl)cc1Cl)N1CCN(c2ccccn2)CC1,0,-6,-1,-8,-1,3916
Cc1nc2c(-c3ccccc3)c(C)nn2c(C)c1CCC(=O)N1CCC2(CC1)OCCO2,62*,-1,2,?,?,?
Cc1ccc(-c2cnc(C(O)c3ccc(Cl)c(Cl)c3)[nH]2)cc1 (stereo unspecified),-3,.,.,-2,0,3556
CCOC(=O)N1CCN(S(=O)(=O)c2ccc(OCC(=O)OC)c(C)c2)CC1,-11,-1,0,-1,-7,25177*
O=C(c1ccc2ccccc2c1O)N1CCCCC1,-6,7,.,-1,0,4029
Cc1cc(Cl)c(S(=O)(=O)N2CCN(c3ccc(F)cc3)CC2)cc1OCC(N)=O,0,35,0,2,0,3071
Cc1ccc(Sc2ccc(NC(=O)CCl)cc2)cc1C,-2,-4,457*,-1,0,2421
C/C(N)=C(/C#N)C(=O)COC(=O)COc1ccc(Cl)cc1C,2,3,0,-3,0,21745*
CC1CCCCN1c1cc(C#N)c(C#N)cc1[N+](=O)[O-] (stereo unspecified),-22,-1,?,-3,-2,7974
Cc1ccc(Nc2c([N+](=O)[O-])cc(C(=O)N3CC(=O)Nc4ccccc43)cc2[N+](=O)[O-])c(C)c1,-7,10,0,-7,-1,2763
CCCCOc1ccc(NC(=O)C2CC=CCC2C(=O)O)cc1 (stereo unspecified),-18,-9,0,0,-1,6846
FC(F)(F)c1cccc(CC2CN(Cc3ccccc3)Cc3ccccc3N2c2cc(Cl)cc(Cl)c2)c1 (stereo unspecified),-4,-2,.,-1,0,3859
